# Assay results: PubChem BioAssay
# Calls of active or inactive are those of the source. Unless noted, how the calls were made is not given here.
# Columns and labels:
# [1] = test system: XIP peptide (Xip251-270) binding; assay: small-molecule binders of XIP peptide, primary screen, biochemical, small-molecule microarray, fluorescence 635/667 nm, 0.1 µg/mL protein (AID 1182); settings: fluorescent protein binding, 635 nm, higher = more signal, called active from +8 up or from −8 down
# XIP peptide (Xip251-270) = assay: small-molecule binders of XIP peptide, primary screen, biochemical, small-molecule microarray, fluorescence 635/667 nm, 0.5 µg/mL protein (AID 1183); settings: small-molecule microarray binding, fluorescence 635 nm; higher = more signal
# [2] = Plasmodium falciparum growth inhibition, primary screen, strain 3D7, DAPI fluorescence, 100 nL (AID 1184);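 further: parasites grown inside human red blood cells in medium with human serum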; settings: P. falciparum 3D7 growth, 3 d, higher = more signal
# [3] = target: Homeobox protein Hox-A13 (Mus musculus) (UniProt Q62424); assay: inhibitors of HoxA13-DNA binding, primary screen, biochemical, fluorescence polarization, labeled oligonucleotide (AID 1185); settings: 15 min, higher = more signal, called active from +8 up or from −8 down
# Sequence of Homeobox protein Hox-A13 (Mus musculus) (Q62424 whole entry, looked up): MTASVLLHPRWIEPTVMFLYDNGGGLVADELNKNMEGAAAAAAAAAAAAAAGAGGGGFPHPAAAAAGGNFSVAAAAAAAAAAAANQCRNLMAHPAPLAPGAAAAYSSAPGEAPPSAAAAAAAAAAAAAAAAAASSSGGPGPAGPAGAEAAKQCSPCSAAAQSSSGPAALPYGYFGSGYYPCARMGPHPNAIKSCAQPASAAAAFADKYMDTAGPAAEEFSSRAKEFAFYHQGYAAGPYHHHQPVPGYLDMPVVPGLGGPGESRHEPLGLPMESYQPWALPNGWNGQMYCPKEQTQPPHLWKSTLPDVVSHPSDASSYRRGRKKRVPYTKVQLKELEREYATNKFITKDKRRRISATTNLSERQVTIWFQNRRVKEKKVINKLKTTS
# [4] = inhibitors of hydroxyurea-induced Chk1 phosphorylation, primary screen, imaging, HeLa, phospho-Chk1 antibody, percent positive cells (AID 1186); settings: hydroxyurea-induced phospho-Chk1 immunofluorescence imaging, higher = more signal
# [5] = inhibitors of hydroxyurea-induced Chk1 phosphorylation, primary screen, imaging, HeLa, phospho-Chk1 nuclear intensity (AID 1187); settings: hydroxyurea-induced phospho-Chk1 immunofluorescence imaging, higher = more signal
SMILES,composite z-score [1],composite z-score (XIP peptide (Xip251-270)),z-score [2],z-score [3],z-score [4],z-score [5]
[N-]=[N+]=NCc1ccccc1C[C@]1(C(=O)NCC(O)CO)COC(c2ccc(OCCCO)cc2)=N1 (stereo partly specified),0.54 (inactive),0.376,-2.04,-4.94 (inactive),-0.0874 (inactive),-0.341 (inactive)
O=C1OCCC/C=C\[C@H]2OC34C=CCN(Cn5nnc6ccccc65)C(=O)[C@H]3N(CCCO)C(=O)[C@@H]4C12 (stereo partly specified),-0.021 (inactive),0.652,-0.0008,-4.13 (inactive),0.472 (inactive),-0.103 (inactive)
C=C(CCCC)/C(=C/C[C@H](OC(C)=O)c1ccc(CO)o1)c1cc(C(=O)OC)ccc1OC,0.485 (inactive),0.73,-1.52,-4.44 (inactive),-0.92 (inactive),-0.469 (inactive)
CC(C)(C)OC(=O)CC[C@@]1(C(=O)N2CCOCC2)N=C(c2ccc(OCCCO)cc2)O[C@@H]1c1ccccc1N=[N+]=[N-],0.14 (inactive),0.84,-1.97,-4.17 (inactive),-0.496 (inactive),-0.439 (inactive)
O=C1O[C@@H](c2ccccc2)[C@@H](c2ccccc2)N2[C@@H](c3ccc(O)cc3)[C@]3(C(=O)Nc4ccccc43)[C@@H](C(=O)NC[C@H](O)c3ccccc3)[C@H]12,0.737 (inactive),0.232,1.15,-5.08 (inactive),-0.0877 (inactive),-0.173 (inactive)
C=CCOC(=O)[C@@H]1[C@H]2C(=O)O[C@H](c3ccccc3)[C@H](c3ccccc3)N2[C@H](c2ccc(OCCOC(=O)[C@H]3C[C@H]4C(=O)N[C@@H](Cc5ccccc5)C(=O)N4[C@H]3c3ccc(O)cc3)cc2)[C@@]12C(=O)Nc1ccc(I)cc12,2.09 (inactive),0.81,0.265,6.27 (inactive),-0.177 (inactive),-0.343 (inactive)
CC(=O)N1Cc2ccccc2C[C@@]2(N=C(c3ccc(OCCCO)cc3)O[C@H]2c2ccccc2)C1=O,1.11 (inactive),0.887,-2.24,-3.3 (inactive),-0.662 (inactive),-0.681 (inactive)
O=C1OCCC=C[C@H]2OC34C=CCN(c5ccc6ccccc6c5)C(=O)[C@H]3N(CCCCCCO)C(=O)[C@@H]4C12 (stereo partly specified),-0.0517 (inactive),0.79,0.0888,-5.18 (inactive),0.183 (inactive),0.399 (inactive)
COc1ccc([Si](C)(C)[C@@H]2[C@@H](CCn3cc([C@H](O)c4ccccc4)nn3)O[C@]3(C(=O)N(C)c4ccccc43)[C@H]2C)cc1,-0.558 (inactive),0.679,-1.13,-6.22 (inactive),0.131 (inactive),-0.858 (inactive)
O=C1O[C@H](c2ccccc2)[C@H](c2ccccc2)N2[C@H]1[C@@H](C(=O)N1CCCCCCC1)[C@]1(C(=O)Nc3ccc(C#CC4=CCCCC4)cc31)[C@H]2c1ccc(O)cc1,8.07 (active),1,-1.96,3.02 (inactive),-0.323 (inactive),-0.649 (inactive)
Cc1c(NC(=O)/C(C#N)=C/C=C/c2ccccc2)c(=O)n(-c2ccccc2)n1C,-0.3 (inactive),0.559,-0.582,-1.5 (inactive),0.062 (inactive),0.214 (inactive)
COc1ccc([Si](C)(C)[C@@H]2[C@@H](CC(=O)N3Cc4ccccc4C[C@H]3CO)O[C@]3(C(=O)N(Cc4cccc(N5C(=O)COc6ccccc65)c4)c4ccccc43)[C@H]2C)cc1,1.16 (inactive),0.778,-2.79,-0.616 (inactive),-0.635 (inactive),-0.0275 (inactive)
C/C=C/[C@H](CCn1cc([C@H](O)c2ccccc2)nn1)[Si](C)(C)c1ccc(OC)cc1,-0.0661 (inactive),0.634,1.03,-5.59 (inactive),-0.131 (inactive),-0.28 (inactive)
NC(=O)NCC#Cc1ccc2c(c1)[C@]1(C(=O)N2)[C@H](C(=O)NC[C@H](O)c2ccccc2)[C@H]2C(=O)O[C@H](c3ccccc3)[C@H](c3ccccc3)N2[C@@H]1c1ccccc1OCCO,0.635 (inactive),0.799,-1.32,-3.41 (inactive),-0.228 (inactive),-0.374 (inactive)
C[n+]1ccc2ccc(O)cc2c1,1.35 (inactive),0.612,-0.901,-8.11 (active),0.124 (inactive),0.282 (inactive)
COCC1=C([C@H](O)CCc2ccccc2)[C@H](CO)[C@@H]2C(=O)N(Cc3ccccc3)C(=O)[C@@H]2C1,-0.0534 (inactive),0.155,-0.54,-5.17 (inactive),-0.955 (inactive),-0.946 (inactive)
COC(=O)[C@@]1(Cc2ccc(OC)cc2)[C@H]2c3cc(C(=O)N4CCCC4)n(CCN4CCOCC4)c3C[C@H]2CN1C(=O)c1ccccc1,1.11 (inactive),0.0956,-1.17,-5.18 (inactive),0.778 (inactive),0.485 (inactive)
CN1C(=O)C2C=CC(C(O)C(C)(C)C)N(Nc3ccccc3)C2C1=O (stereo unspecified),0.127 (inactive),0.403,0.987,-0.565 (inactive),-0.415 (inactive),-0.815 (inactive)
C[N+](C)(C)CCCCNC(=O)[C@H]1C[C@H]2C(=O)N3CCC[C@H]3C(=O)N2[C@H]1c1ccc(O)cc1,1.36 (inactive),0.806,-0.0706,-0.675 (inactive),0.0919 (inactive),-0.206 (inactive)
COCCCNC(=O)[C@]1(Cc2ccccc2N=[N+]=[N-])N=C(c2ccc(OCCCO)cc2)O[C@@H]1c1ccccc1CN=[N+]=[N-],0.0423 (inactive),0.758,-2.21,-0.242 (inactive),-0.659 (inactive),-0.443 (inactive)
COc1ccc(C(=O)Nc2cccc(CN3C(=O)[C@@]4(O[C@@H](CC(=O)N5Cc6ccccc6C[C@H]5CO)[C@H]([Si](C)(C)c5ccc(OC)cc5)[C@H]4C)c4ccccc43)c2)cc1,1.44 (inactive),0.698,-2.64,-3.18 (inactive),-0.0924 (inactive),0.071 (inactive)
CC(C)C(CO)N1C(=O)[C@@H]2[C@H]3C(=O)OCC=C[C@H]3OC23C=CCN(c2ccc4ccccc4c2)C(=O)[C@@H]13 (stereo partly specified),0.0164 (inactive),-0.525,-0.279,-3.29 (inactive),0.207 (inactive),0.426 (inactive)
COc1ccc(C(=O)Nc2cccc(CN3C(=O)[C@@]4(O[C@@H](CCn5cc([C@H](O)c6ccccc6)nn5)[C@H]([Si](C)(C)c5ccc(OC)cc5)[C@H]4C)c4ccccc43)c2)cc1,0.0252 (inactive),0.575,-2.31,0.472 (inactive),-0.694 (inactive),-1.14 (inactive)
CN1C(=O)C2C=CC(C(O)C(c3ccccc3)c3ccccc3)N(Nc3ccccc3)C2C1=O (stereo unspecified),0.0848 (inactive),0.68,0.608,-4.01 (inactive),0.535 (inactive),-0.0171 (inactive)
C=C[C@@H](C)[C@@H](OC(=O)Nc1ccc(OC)cc1)c1ccc(O)c2ccccc12,1.36 (inactive),-0.0477,-1.65,-3.38 (inactive),0.453 (inactive),0.196 (inactive)
O=C1C2C=CC(C(O)c3ccc(B(O)O)cc3)N(Nc3ccc([N+](=O)[O-])cc3)C2C(=O)N1c1ccccc1 (stereo unspecified),0.432 (inactive),0.208,1.18,-1.63 (inactive),-0.169 (inactive),-0.219 (inactive)
